The values below come from PubChem BioAssay (EPA / NIEHS).

Structures are written as SMILES. Results filed as inconclusive are left out. Active and inactive are the calls of the source. Rule for the calls: active = hit-call score of the fitted dose curve at least 0.9, where 1 is the maximum; inconclusive = response in the unintended direction; inactive = score below 0.9.

Sequence of Retinoic acid receptor RXR-alpha (Homo sapiens) (P19793 whole entry, looked up): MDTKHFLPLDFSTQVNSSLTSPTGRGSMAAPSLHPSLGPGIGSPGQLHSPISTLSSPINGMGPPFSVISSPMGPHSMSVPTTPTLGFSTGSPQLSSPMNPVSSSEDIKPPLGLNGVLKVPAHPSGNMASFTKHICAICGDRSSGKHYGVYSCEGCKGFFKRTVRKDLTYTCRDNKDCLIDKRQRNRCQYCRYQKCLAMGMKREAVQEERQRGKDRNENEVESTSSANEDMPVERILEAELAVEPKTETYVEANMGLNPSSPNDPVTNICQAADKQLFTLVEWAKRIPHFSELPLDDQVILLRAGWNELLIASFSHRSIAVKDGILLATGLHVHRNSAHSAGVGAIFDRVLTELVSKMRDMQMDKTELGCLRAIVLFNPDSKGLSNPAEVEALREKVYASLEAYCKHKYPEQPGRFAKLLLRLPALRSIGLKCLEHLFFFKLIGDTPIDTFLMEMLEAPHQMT

The test addresses Retinoic acid receptor RXR-alpha (Homo sapiens) (UniProt P19793). The test is described as follows: ATG_RXRa_TRANS: Attagene TRANS-FACTORIAL HepG2 Assay for human Retinoid X Receptor alpha (RXRa) (AID 2283012). The procedure:
ATG_TRANS is a cell-based, multiplexed-readout assay that uses HepG2, a human liver cell line, with measurements taken at 24 hours after chemical dosing in a 24-well plate.ATG_RXRa_TRANS is one of 30 assay component(s) measured or calculated from the ATG_TRANS assay. It is designed to make measurements of mRNA induction, a form of inducible reporter, as detected with fluorescence intensity signals by Reverse transcription polymerase chain reaction (RT-PCR) and Capillary electrophoresis technology.Data from the assay component ATG_RXRa_TRANS was analyzed into 1 assay endpoint. This assay endpoint, ATG_RXRa_TRANS, was analyzed in the positive analysis fitting direction relative to DMSO as the negative control and baseline of activity. Using a type of inducible reporter, measures of mRNA for gain-of-signal activity can be used to understand the reporter gene at the transcription factor-level as they relate to the gene RXRA. Furthermore, this assay endpoint can be referred to as a primary readout, because this assay has produced multiple assay endpoints where this one serves a reporter gene function. To generalize the intended target to other relatable targets, this assay endpoint is annotated to the nuclear receptor intended target family, where the subfamily is non-steroidal.
Human liver HepG2 cells are transiently transfected with multiple reporter transcription units (MRTUs) in 6-well plates using FuGene 6 reagent (Roche; 3 ml FuGene/1 mg DNA). The MRTU constructs are regulated by a cis-regulating element (promoter). […] A major difference between the CIS and TRANS system is that in CIS activities of endogenous TFs are measured, whereas the TRANS assay evaluates changes in activities of exogenous, chimeric NR-Gal4 proteins. […] At the end of 24 hour incubation, total RNA was isolated using TriZol reagent (Invitrogen). The isolated RNA is then reverse-transcribed using oligo(dT) primer and Mo-MLV reverse transcriptase (Invitrogen) with DNAse I (Ambion) treatment for 30 min. The one-tenth of the produced cDNA was amplified by PCR using Taq DNA polymerase (Invitrogen) and two reporter sequence-specific primers. The PCR products were fluorescently labeled by primer extension with 6-arboxyfluorescein (6-FAM) 5'-labeled reporter sequence-specific primer (2 min at 95 C, 20 s at 68 C and 10 min at 72 C) and these products were digested with 5U of HpaI (New England Biolabs) for 2h at 37 C. The fragments were purified using Qiaquick PCR columns (Qiagen), analyzed on an ABI 3130xL genetic analyzer (Applied Biosystems) with peak positions identified by using a set of X-rhodamine (ROX)-labeled MapMarker1000 molecular weight standards (BioVentures). The raw capillary electrophoresis data was processed using Attagraph software (Attagene).
In the case of `CC(=O)[C@H]1CC[C@H]2[C@@H]3CCC4=CC(=O)CC[C@]4(C)[C@H]3CC[C@]12C`, the molecule was called inactive.
Turning to `N#CSCSc1nc2ccccc2s1`, the result was inactive.
The same measure, in the same setting: in the case of `COc1nc(C)nc(NC(=O)NS(=O)(=O)c2ccccc2OCCCl)n1` it was “inactive”.
Turning to `C#C[C@]1(O)CC[C@H]2[C@@H]3CCC4=CC(=O)CC[C@@H]4[C@H]3CC[C@@]21CC`, the outcome was inactive.
In the case of `Cc1nn(C)c(Oc2ccccc2)c1C=NOCc1ccc(C(=O)OC(C)(C)C)cc1`, the call was inactive.
For `CCCCC(CC)COC(=O)c1ccccc1C(=O)O` (stereo not given), the result was inactive.
Take `O=C(O)C1(C(=O)Nc2ccc(Cl)cc2Cl)CC1`: the call was inactive.
On the same count and under the same terms, in the case of `C#CCOC(=O)[C@@H](C)Oc1ccc(Oc2ncc(Cl)cc2F)cc1` it was “inactive”.
Same read-out and setting: the value for `CCCCC(CC)CN1C(=O)C2C3C=CC(C3)C2C1=O` (stereo not given) was “inactive”.
For `CCCCOC(=O)C(C)Oc1ccc(Oc2ccc(C(F)(F)F)cn2)cc1` (stereo not given), the molecule was called inactive.
On the same count and under the same terms, in the case of `CCOC(=O)C(C)Oc1ccc(Oc2cnc3cc(Cl)ccc3n2)cc1` (stereo not given) it was “inactive”.
Same read-out and setting: the value for `COc1c(Cl)ccc(Cl)c1C(=O)O` was “inactive”.
On the same count and under the same terms, in the case of `CC(C)(c1ccc(O)cc1)c1ccc(O)cc1` it was “inactive”; in that of `CC(=O)S[C@@H]1CC2=CC(=O)CC[C@]2(C)[C@H]2CC[C@@]3(C)[C@@H](CC[C@@]34CCC(=O)O4)[C@H]12`, “inactive”; in that of `CCC(O)=C1C(=O)CC(C(=O)O)CC1=O` (stereo not given), “inactive”.
In the case of `CCCCOCCOCCOCc1cc2c(cc1CCC)OCO2`, the molecule was called inactive.
With `CN(C)C(=O)Nc1ccc(Cl)c(Cl)c1`, the call was inactive.
As for `C[C@]12C[C@H](O)[C@H]3[C@@H](CCC4=CC(=O)CC[C@@]43C)[C@@H]1CC[C@@H]2C(=O)CO`, the call was inactive.
As to `CCN(CC)C(=O)c1cccc(C)c1`, the molecule was classed as inactive.
The same measure, in the same setting: the value for `C[C@]12CC[C@@H]3c4ccc(O)cc4C[C@@H](CCCCCCCCCS(=O)CCCC(F)(F)C(F)(F)F)[C@H]3[C@@H]1CC[C@@H]2O` (stereo not given in full) was “inactive”.
`COCCO`: the call was inactive.
For `CCN(Cc1c(F)cccc1Cl)c1c([N+](=O)[O-])cc(C(F)(F)F)cc1[N+](=O)[O-]`, the molecule was classed as inactive.
As for `S=C(S)NCCNC(=S)S.[Mn+2].[S-]C([S-])=NCCN=C([S-])[S-].[Zn+2]`, the call was inactive.
`O=C(c1ccccc1)C1CCCCC1`: the molecule was classed as inactive.
The same measure, in the same setting: the value for `CCCCOC(=O)[C@@H](C)Oc1ccc(Oc2ccc(C(F)(F)F)cn2)cc1` was “inactive”.
On the same count and under the same terms, the value for `CCOC(=O)c1ccc(O)cc1` was “inactive”; that for `CCC(C)OC(=O)N1CCCCC1CCO` (stereo not given) was “inactive”; that for `CCOC(=O)[C@H](C)Oc1ccc(Oc2nc3ccc(Cl)cc3o2)cc1` was “inactive”.
Same read-out and setting: in the case of `N[C@@H](Cc1cc(I)c(Oc2ccc(O)c(I)c2)c(I)c1)C(=O)O` it was “inactive”; in that of `CCCCCOC(=O)COc1cc(N2C(=O)C3=C(CCCC3)C2=O)c(F)cc1Cl`, “inactive”.
On to `CCCN(CCC)C(=O)SCC`, for which the outcome was inactive.
What is called AC50 is the midpoint of the concentration-response curve, whichever way the signal moves. In the case of `CC(C)CCCCCCc1ccc(O)cc1`, the AC50 was 12.3 µM (active) [middle of 4 runs].
For the molecule `CCCOC(=O)c1ccc(C(=O)OCCC)nc1`, the molecule was called inactive.
`c1ccc(Nc2ccccc2)cc1`: the molecule was classed as inactive.
Consider `CC1(C)C(C=C(Cl)Cl)C1C(=O)OCc1cccc(Oc2ccccc2)c1` (stereo not given), for which the molecule was called inactive.
In the case of `O=C(c1ccc(O)cc1O)c1ccc(O)cc1O`, the result was inactive.
For `COC(=O)c1cccc(C)c1S(=O)(=O)NC(=O)Nc1nc(OCC(F)(F)F)nc(N(C)C)n1`, the outcome was inactive.
In the case of `O=C(O)c1ccccc1`, the call was inactive.
On the same count and under the same terms, the value for `CCNc1nc(N)nc(Cl)n1` was “inactive”; that for `S=C([S-])NCCNC(=S)[S-].[Mn+2]` was “inactive”.
